# A number with no mark means an inactive call.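 How the source made its calls, unless noted: active means NADPH fluorescence slope more negative than the mean of all samples by about 3 SD, 99.7% confidence; inactive means the rest.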
# Target: Voltage-gated potassium channel subunit beta-2 (Rattus norvegicus) (UniProt P62483)
# Assay: inhibitors of rat Kvbeta2 reductase activity – biochemical, NADPH fluorescence, primary screen (AID 622;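 active means fluorescence slope higher than the sample average by over 3 SD, cut at about -0.22 in these data, passing the limit was not always enough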;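 further: slope of raw intensity against log time taken from 70 to 1610 s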)
# Conditions: recombinant KvBeta, 4-cyanobenzaldehyde reduction, at 10 µM, active compounds read high
# Chain of Voltage-gated potassium channel subunit beta-2 (Rattus norvegicus) (P62483 whole entry, looked up): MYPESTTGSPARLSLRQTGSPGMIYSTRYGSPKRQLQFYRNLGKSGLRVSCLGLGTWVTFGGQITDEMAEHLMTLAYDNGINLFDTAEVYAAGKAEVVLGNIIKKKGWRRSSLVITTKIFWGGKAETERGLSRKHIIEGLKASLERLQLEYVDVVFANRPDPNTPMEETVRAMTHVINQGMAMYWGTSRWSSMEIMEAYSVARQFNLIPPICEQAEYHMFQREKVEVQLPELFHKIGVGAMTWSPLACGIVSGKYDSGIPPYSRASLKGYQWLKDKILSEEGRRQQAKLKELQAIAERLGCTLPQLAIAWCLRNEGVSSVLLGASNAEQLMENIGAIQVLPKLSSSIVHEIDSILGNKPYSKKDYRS
row,SMILES,fluorescence slope
1,CC1CCN(S(=O)(=O)c2cccc(C(=O)Nc3ccccn3)c2)CC1,-0.338
2,CC(=O)Nc1ccc(N=Cc2nc(-c3ccc(C)cc3)oc2O)cc1,-0.281
3,CN(C(=O)C1CCCO1)c1nnc(-c2ccncc2)s1 (centres undefined),-0.322
4,CCOC(=O)c1[nH]c(C)c(C(=O)NC)c1C,-0.563

# Target: Voltage-gated potassium channel subunit beta-2 (Rattus norvegicus) (UniProt P62483)
# Assay: enhancers of rat Kvbeta2 NADPH turnover – biochemical, NADPH fluorescence, primary screen (AID 623);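 further: fluorescence intensity change per second fitted from 20 to 320 s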
# Conditions: Recombinant KvBeta, NADPH fluorescence decrease slope, 10 min; at 10 µM; active compounds read low
row,SMILES,NADPH fluorescence slope
1,CCN1CCN(C(CNC(=O)c2ccc3c(c2)OCO3)c2cccnc2)CC1 (centres undefined),1.4e-05
2,Cc1cccnc1-n1c(CCN2C(=O)c3ccccc3C2=O)nc2ccccc2c1=O,-7.6e-06
3,COc1cc2c(N3CCOCC3)cc(O)c(CC(=O)Nc3ccccc3)c2cc1OC,-3.7e-06
4,Cc1ccc(-c2nc3cc(NC(=O)C(C)C)ccc3o2)cc1C,2.2e-05
5,Cc1ccc(-c2nnc(N3CCN(C(=O)CN4C(=O)c5ccccc5C4=O)CC3)c3ccccc23)cc1,-5.9e-05
6,Cc1cccc(OCC(=O)N(Cc2cccs2)C2CCS(=O)(=O)C2)c1C (centres undefined),-3.9e-05
7,CCN(CC)C(=O)Cn1c(=O)n(Cc2ccccc2Cl)c2c1c(=O)n(C)c(=O)n2C,3.6e-05
8,CCOc1ccccc1NC(=O)CCSc1nc2n[nH]c(C)c2c(=N)n1-c1ccccc1Cl,-4.1e-05
9,COc1ccc(N2C(=O)CCC(C(=O)N3CCCCC3)C2c2ccc(OC)c(OC)c2)cc1 (centres undefined),5.3e-05
10,COCCNC(=O)C(c1ccc(O)cc1)N(Cc1ccco1)C(=O)CCC(=O)Nc1nccs1 (centres undefined),4.7e-06
11,C=CCN1C(=O)C2(/C(=C(\O)c3ccc4c(c3)OCCO4)C(=O)C(=O)N2CCCOC)c2ccccc21 (centres undefined),-1.1e-05
12,COc1cc2[nH]c(=O)c(C(=O)NCCCN3CCCCC3)c(O)c2cc1OC,-5.3e-05
13,CCc1[nH]nc2c1C1(CCN(C(=O)OCc3ccccc3)CC1)C(C#N)=C(N)O2,-4.5e-05
14,O=C(Nc1cccc2ccccc12)N1CCN(c2ccccc2)CC1,-2.7e-05
15,CC(=O)N1CCC(N(C(=O)Nc2ccc(C)c(C)c2)C2CCCC2)CC1,-1.2e-06
16,O=C1CCCc2nc(N3CCCCC3)sc21,-4.5e-05
17,C=CCOc1ccc(C2/C(=C(\O)c3c(C)[nH]c(C(=O)OC)c3C)C(=O)C(=O)N2CCN(C)C)cc1 (centres undefined),-1.1e-05
18,Cc1cc(NC(=O)c2cccc(S(=O)(=O)N3CC(c4ccccc4)CC3=O)c2)no1 (centres undefined),-5.1e-05
19,CCN(CCCNC(=O)CC1Oc2ccc(C)cc2NC1=O)Cc1ccccc1 (centres undefined),-4.4e-05
20,CN1CCc2nc(SCCOc3ccccc3)c(C#N)cc2C1,-9.3e-07

row,SMILES,NADPH fluorescence slope
1,COc1ccc(S(=O)(=O)N2CCC(C(=O)Nc3c(F)cccc3F)CC2)cc1,3.8e-05
2,Cc1nc2ccc(NC(=O)NCc3ccco3)cc2s1,5e-06
3,CCNc1ccc(C(=O)OCC)cc1NC(=O)c1cc(S(=O)(=O)N2CCOCC2)ccc1C,4.9e-05
4,CC1CCN(c2nc3c(c(=O)n(C)c(=O)n3C)n2Cc2ccccc2)CC1,-6.1e-06
5,O=C(Oc1cc2oc(=O)c3c(c2cc1Cl)CCCC3)c1ccco1,-2.3e-05
6,CCOC(=O)CNC(=O)CSc1nc(N)cc(N)n1,2.9e-05
7,CCCC(=O)C1=C(N(C)c2ccccc2)CC(C)(C)C(C(=O)OC)C1=O (centres undefined),-7.2e-06
8,CCOC(=O)c1ccc(N2C(=O)CC(N(C)CCc3ccc(OC)c(OC)c3)C2=O)cc1 (centres undefined),3.6e-05
9,COc1ccc(C2=NOC(C(=O)NC3CCCCC3)C2)cc1OC (centres undefined),-4.1e-05
10,CCOC(=O)c1cc(CC)sc1NC(=O)CCC(=O)O,-4.9e-06
11,O=C(C1CCN(c2nnc(-n3cccc3)s2)CC1)N1CCOCC1,-4.1e-05
12,Cn1cc(Br)c(C(=O)NC2CCCCC2)n1,1.7e-05
13,CC1NC2(C(=O)N(Cc3ccccc3)c3ccccc32)C2C(=O)N(c3ccccc3)C(=O)C12 (centres undefined),-5.5e-05
14,O=C1CC(N2CCN(C3CCc4ccccc4C3)CC2)C(=O)N1c1ccccc1 (centres undefined),-9.9e-05
15,CCCOc1cccc(C(=O)Nc2cc(NC(=O)c3ccco3)ccc2OC)c1,-2.4e-05
16,Cn1c(SCC(=O)Nc2ccc3c(c2)OCO3)nnc1-c1cnccn1,-5.5e-05
17,CC1CCN(S(=O)(=O)c2cccc(C(=O)Nc3ccccn3)c2)CC1,-4.1e-05
18,CC(=O)Nc1ccc(N=Cc2nc(-c3ccc(C)cc3)oc2O)cc1,1.5e-05
19,CN(C(=O)C1CCCO1)c1nnc(-c2ccncc2)s1 (centres undefined),-4.6e-05
20,CCOC(=O)c1[nH]c(C)c(C(=O)NC)c1C,-1.3e-05

# Reference: PubChem BioAssay
